What all share (experiment): DAPPL (digital affinity profiling via proximity ligation, sequencing); 10 mM Tris-HCl pH 7.5, 50 mM NaCl, 1 mM DTT, 4% glycerol, room temperature, 30 min; GST-TFs on glutathione beads, 16-mer random dsDNA library, 0.1% formaldehyde crosslink after washing; high values mean tight binding
Conditions in all cases: protein: recombinant; tags: N-terminal GST; dsDNA, one strand shown

One assay deals with T1, ELK1 (Homo sapiens, UniProt P19419 1-428).
T1 sequence: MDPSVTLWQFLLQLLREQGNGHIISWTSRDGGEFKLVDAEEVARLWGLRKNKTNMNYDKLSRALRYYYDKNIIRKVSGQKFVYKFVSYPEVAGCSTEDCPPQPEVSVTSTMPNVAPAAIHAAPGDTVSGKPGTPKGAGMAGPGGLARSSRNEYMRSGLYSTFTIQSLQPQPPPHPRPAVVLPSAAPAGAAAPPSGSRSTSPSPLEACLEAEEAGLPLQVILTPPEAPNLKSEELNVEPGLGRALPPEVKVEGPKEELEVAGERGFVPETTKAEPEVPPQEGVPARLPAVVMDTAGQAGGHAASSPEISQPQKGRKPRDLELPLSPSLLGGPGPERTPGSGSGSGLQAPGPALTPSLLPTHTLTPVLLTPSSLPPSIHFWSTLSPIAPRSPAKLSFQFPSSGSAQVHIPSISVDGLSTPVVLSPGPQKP
In outline:
(§1)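 Sequencing on an Illumina NextSeq500 followed washing, crosslinking with 0.1% formaldehyde, proximity ligation (BsaI/T4 ligase, 1 h, 37 °C) and PCR amplification of pools that had been incubated for 30 min at room temperature with 200 nmole of a random double-stranded 16-mer DNA library in Tris/NaCl/DTT/glycerol buffer. Each pool held DNA-barcoded human transcription factors, expressed in yeast as GST fusions and captured on glutathione beads, plus a tag-only sample. Binding signal is a hexamer's read frequency for a factor divided by its frequency in the tag-only sample.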

For the next assay, the target named is T2, GABPA (Homo sapiens, UniProt Q06546 1-454).
T2 sequence: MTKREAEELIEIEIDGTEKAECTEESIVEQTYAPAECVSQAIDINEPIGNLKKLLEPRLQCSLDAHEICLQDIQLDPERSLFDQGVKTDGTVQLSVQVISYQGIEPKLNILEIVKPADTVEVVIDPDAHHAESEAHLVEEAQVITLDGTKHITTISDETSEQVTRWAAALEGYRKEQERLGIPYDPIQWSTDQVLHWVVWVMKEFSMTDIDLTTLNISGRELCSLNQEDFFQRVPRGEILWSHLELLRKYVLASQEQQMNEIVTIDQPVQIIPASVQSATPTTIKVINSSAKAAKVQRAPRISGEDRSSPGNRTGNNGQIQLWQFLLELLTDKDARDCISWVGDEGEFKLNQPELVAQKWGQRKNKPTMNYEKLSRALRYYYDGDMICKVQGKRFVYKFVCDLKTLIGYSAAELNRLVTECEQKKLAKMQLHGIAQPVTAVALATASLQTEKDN
In outline: as §1

In another assay the target is T3, ERG (Homo sapiens, UniProt P11308 1-479).
T3 sequence: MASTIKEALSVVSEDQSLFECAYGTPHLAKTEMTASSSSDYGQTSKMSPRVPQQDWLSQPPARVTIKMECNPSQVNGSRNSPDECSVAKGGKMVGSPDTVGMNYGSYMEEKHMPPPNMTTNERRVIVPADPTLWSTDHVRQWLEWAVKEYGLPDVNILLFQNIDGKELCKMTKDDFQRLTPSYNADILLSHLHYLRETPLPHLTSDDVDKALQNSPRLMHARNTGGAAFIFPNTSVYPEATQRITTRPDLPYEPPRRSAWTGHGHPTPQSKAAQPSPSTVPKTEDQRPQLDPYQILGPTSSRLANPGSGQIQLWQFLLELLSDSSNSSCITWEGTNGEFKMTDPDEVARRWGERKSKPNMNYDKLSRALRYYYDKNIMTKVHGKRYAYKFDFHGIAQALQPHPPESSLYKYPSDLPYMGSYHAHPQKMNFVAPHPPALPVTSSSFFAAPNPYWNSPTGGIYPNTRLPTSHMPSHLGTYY
Summed up:
as §1

A further assay deals with ELF1 (Homo sapiens, UniProt P32519 1-619). Summed up: as §1
For another assay, the target named is SPIB (Homo sapiens, UniProt Q01892 1-262). Summed up: as §1
A further assay deals with T4, ELK3 (Homo sapiens, UniProt P41970 1-407).
T4 sequence: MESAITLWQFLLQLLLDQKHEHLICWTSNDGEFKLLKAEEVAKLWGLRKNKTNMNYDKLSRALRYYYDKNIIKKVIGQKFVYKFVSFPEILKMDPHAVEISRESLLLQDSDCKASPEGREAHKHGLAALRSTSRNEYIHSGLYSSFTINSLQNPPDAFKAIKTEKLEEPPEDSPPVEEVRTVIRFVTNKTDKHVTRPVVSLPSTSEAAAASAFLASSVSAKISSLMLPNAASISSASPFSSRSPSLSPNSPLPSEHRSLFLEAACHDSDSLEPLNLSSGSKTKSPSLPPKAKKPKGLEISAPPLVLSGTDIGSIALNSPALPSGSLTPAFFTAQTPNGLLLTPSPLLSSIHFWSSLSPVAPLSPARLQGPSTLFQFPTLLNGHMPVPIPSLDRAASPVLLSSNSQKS
In outline: as §1

Another assay addresses T5, SPIC (Homo sapiens, UniProt Q8N5J4 1-248).
T5 sequence: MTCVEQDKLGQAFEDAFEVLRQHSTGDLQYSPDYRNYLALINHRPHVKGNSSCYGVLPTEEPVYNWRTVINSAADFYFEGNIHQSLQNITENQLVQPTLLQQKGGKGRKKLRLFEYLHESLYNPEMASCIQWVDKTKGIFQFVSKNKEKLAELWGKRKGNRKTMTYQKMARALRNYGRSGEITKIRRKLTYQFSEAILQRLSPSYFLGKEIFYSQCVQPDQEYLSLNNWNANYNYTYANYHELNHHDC
Summed up: as §1

The next assay deals with ELF4 (Homo sapiens, UniProt Q99607 1-663). Summed up: as §1
A further assay concerns the target T6, ELK4 (Homo sapiens, UniProt P28324-2 1-405).
T6 sequence: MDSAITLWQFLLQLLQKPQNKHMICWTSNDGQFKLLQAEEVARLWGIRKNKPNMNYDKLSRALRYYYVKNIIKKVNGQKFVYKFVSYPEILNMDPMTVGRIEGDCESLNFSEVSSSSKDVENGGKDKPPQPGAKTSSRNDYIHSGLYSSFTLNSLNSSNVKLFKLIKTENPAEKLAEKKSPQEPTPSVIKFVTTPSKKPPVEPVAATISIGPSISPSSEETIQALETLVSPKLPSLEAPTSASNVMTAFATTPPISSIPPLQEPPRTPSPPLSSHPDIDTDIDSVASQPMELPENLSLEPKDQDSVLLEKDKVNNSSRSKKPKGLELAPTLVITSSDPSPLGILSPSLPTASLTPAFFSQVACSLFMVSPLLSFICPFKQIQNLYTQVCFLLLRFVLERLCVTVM
In outline:
as §1

The target in the next assay is T7, ELF3 (Homo sapiens, UniProt P78545 1-371).
T7 sequence: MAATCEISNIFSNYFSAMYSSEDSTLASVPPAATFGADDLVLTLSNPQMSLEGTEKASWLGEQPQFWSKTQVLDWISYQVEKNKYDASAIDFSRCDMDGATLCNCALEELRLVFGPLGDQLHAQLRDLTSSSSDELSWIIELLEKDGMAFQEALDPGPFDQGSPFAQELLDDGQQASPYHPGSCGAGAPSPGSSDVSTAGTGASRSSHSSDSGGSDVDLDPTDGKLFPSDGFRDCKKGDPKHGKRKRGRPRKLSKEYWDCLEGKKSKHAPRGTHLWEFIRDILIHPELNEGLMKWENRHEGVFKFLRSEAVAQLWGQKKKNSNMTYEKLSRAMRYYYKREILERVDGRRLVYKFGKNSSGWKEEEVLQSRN
In outline:
as §1

A further assay concerns the target ETV1 (Homo sapiens, UniProt P50549 1-477). In outline: as §1
The target in another assay is T8, ERF (Homo sapiens, UniProt P50548 1-548).
T8 sequence: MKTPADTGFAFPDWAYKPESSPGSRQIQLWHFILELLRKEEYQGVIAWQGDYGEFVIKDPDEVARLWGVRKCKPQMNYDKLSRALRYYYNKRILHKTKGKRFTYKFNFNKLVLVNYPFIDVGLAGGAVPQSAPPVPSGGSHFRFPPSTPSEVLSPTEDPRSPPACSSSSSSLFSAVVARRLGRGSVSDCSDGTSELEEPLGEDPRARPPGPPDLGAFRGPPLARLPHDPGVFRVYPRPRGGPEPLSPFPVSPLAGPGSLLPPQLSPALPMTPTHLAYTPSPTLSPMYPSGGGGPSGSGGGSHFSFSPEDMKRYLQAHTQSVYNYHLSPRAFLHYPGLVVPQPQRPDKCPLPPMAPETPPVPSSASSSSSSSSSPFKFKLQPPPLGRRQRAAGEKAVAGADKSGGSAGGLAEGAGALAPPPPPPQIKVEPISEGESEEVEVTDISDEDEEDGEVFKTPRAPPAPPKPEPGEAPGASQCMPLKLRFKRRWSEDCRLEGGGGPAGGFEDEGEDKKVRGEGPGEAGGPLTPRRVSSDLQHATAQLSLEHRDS
Summed up:
as §1

A further assay concerns the target T9, ETV3L (Homo sapiens, UniProt Q6ZN32 1-361).
T9 sequence: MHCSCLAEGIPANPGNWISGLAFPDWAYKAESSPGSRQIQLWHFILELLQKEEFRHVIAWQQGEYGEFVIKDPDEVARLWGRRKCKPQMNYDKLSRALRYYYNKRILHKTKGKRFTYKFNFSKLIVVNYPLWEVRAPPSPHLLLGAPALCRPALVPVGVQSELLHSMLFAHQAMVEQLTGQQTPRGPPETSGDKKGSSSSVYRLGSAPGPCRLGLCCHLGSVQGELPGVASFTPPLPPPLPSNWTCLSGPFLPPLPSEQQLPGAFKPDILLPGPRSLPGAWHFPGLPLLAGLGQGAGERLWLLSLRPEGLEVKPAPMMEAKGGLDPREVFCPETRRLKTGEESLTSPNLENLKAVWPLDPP
Summed up:
as §1

A further assay addresses T10, ETS2 (Homo sapiens, UniProt P15036 1-469).
T10 sequence: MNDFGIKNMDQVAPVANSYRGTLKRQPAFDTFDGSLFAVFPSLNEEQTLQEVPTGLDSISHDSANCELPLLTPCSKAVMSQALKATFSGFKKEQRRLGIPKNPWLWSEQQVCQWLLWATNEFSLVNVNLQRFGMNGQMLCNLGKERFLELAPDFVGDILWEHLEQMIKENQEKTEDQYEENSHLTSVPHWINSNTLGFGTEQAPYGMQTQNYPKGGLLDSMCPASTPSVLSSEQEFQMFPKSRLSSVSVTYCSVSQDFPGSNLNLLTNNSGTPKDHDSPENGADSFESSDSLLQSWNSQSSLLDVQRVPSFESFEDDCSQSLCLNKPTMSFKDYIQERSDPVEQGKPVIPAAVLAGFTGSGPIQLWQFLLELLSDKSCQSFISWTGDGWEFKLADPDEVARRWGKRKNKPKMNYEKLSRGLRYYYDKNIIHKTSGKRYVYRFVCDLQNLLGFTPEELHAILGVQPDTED
Summed up:
as §1

A further assay deals with T11, SPDEF (Homo sapiens, UniProt O95238 1-335).
T11 sequence: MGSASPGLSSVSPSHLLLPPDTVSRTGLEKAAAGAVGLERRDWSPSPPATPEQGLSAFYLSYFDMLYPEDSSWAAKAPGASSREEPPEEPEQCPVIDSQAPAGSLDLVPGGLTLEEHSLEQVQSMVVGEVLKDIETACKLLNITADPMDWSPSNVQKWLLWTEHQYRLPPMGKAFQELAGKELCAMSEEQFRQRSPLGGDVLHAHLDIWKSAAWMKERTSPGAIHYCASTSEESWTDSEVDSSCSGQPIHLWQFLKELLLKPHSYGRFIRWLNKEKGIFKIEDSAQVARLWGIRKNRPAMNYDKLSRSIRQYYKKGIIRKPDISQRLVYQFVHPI
In outline:
as §1

A further assay has as its target T12, ETV7 (Homo sapiens, UniProt Q9Y603 1-341).
T12 sequence: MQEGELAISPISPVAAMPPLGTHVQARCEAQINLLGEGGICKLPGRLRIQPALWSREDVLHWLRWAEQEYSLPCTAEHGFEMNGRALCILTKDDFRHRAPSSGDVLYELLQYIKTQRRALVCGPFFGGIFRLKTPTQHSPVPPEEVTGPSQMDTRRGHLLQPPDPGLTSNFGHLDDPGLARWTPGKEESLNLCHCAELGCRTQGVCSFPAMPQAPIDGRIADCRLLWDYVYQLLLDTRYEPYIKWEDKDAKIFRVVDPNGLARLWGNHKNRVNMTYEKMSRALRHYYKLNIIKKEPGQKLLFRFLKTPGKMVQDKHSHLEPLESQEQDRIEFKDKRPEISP
Summed up:
as §1

A further assay concerns the target T13, ETV3 (Homo sapiens, UniProt P41162-2 1-143).
T13 sequence: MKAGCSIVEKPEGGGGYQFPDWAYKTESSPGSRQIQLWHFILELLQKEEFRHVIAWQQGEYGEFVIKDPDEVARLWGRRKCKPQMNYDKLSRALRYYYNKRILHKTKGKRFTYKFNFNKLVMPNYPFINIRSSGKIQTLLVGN
In outline: as §1

A further assay concerns the target ETV6 (Homo sapiens, UniProt P41212 1-452). Summed up: as §1

Chain of SPIB (Q01892 whole entry): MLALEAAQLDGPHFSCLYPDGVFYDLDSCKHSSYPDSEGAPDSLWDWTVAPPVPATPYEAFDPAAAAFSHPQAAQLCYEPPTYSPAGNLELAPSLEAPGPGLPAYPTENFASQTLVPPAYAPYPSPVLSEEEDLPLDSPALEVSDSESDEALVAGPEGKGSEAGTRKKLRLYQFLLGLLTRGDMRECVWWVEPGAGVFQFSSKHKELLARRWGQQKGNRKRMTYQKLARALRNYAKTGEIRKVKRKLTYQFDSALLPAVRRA
Chain of ETV1 (P50549 whole entry): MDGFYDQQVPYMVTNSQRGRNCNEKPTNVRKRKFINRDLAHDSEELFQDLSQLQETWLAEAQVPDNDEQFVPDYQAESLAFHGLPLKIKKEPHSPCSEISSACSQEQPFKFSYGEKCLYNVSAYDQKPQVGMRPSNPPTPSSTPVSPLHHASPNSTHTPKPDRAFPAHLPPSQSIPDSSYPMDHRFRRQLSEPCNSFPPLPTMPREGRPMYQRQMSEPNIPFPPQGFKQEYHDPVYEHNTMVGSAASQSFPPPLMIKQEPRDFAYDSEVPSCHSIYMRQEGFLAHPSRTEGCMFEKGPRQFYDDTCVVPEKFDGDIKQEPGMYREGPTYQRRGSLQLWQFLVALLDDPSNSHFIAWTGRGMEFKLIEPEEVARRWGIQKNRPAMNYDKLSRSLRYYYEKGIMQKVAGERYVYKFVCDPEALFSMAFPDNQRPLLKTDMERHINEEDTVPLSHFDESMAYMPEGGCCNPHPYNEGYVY
Chain of ELF4 (Q99607 whole entry): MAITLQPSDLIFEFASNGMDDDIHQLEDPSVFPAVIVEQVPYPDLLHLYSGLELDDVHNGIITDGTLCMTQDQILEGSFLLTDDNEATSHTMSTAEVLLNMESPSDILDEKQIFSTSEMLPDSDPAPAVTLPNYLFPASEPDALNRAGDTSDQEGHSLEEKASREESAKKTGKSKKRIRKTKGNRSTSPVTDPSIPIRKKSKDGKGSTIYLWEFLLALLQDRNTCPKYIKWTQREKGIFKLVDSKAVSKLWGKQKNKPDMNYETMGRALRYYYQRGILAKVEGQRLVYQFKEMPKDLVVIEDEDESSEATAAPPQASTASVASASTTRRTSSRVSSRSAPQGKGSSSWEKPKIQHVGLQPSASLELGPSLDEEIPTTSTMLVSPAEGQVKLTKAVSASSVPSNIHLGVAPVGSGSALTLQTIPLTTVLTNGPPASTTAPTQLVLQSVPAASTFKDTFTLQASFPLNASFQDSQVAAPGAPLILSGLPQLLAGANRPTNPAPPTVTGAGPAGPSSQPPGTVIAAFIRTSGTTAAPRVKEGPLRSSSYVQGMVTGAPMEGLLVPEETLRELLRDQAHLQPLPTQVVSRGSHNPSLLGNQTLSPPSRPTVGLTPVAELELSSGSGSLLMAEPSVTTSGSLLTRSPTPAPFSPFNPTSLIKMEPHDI
Chain of ELF1 (P32519 whole entry): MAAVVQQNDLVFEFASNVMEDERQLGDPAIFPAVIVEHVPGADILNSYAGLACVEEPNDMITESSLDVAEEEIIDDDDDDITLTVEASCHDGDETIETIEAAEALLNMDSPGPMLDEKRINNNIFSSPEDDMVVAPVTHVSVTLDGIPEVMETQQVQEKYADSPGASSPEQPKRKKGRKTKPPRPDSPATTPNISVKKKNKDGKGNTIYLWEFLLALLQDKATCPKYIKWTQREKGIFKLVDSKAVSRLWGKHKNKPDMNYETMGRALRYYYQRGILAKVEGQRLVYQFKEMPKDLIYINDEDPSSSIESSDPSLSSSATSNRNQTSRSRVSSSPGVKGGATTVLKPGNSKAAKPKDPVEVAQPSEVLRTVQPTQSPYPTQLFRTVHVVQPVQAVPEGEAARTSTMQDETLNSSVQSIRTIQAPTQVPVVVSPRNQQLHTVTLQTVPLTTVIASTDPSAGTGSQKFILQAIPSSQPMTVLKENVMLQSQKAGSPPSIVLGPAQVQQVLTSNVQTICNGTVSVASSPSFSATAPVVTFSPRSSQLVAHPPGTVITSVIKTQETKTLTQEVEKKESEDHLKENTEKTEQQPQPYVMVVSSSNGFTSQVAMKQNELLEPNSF
Chain of ETV6 (P41212 whole entry): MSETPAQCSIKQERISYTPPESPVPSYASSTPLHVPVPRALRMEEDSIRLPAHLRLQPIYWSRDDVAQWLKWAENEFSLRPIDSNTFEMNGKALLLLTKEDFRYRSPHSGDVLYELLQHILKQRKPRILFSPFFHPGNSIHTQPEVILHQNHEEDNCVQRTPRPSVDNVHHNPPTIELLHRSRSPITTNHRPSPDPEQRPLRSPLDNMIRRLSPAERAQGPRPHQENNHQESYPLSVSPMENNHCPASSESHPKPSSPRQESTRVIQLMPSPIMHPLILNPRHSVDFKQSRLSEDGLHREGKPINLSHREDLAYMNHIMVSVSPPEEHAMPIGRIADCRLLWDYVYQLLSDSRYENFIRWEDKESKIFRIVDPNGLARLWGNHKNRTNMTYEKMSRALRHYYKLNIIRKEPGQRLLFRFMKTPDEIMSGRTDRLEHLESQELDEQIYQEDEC

On to ATAAGA, for which the binding signal with ELK1 was 1.12 fold enrichment (6-mer frequency, TF over GST control); with GABPA, 1.08 fold enrichment (6-mer frequency, TF over GST control); with ERG, 1.11 fold enrichment (6-mer frequency, TF over GST control); in the assay with ELF1, 1.04 fold enrichment (6-mer frequency, TF over GST control); with SPIB, 1.04 fold enrichment (6-mer frequency, TF over GST control); with ELK3, 1.13 fold enrichment (6-mer frequency, TF over GST control). For the same sequence, the binding signal was 1.03 fold enrichment (6-mer frequency, TF over GST control) with SPIC; 1.06 fold enrichment (6-mer frequency, TF over GST control) with ELF4; 1.11 fold enrichment (6-mer frequency, TF over GST control) in the assay with ELK4; 1.04 fold enrichment (6-mer frequency, TF over GST control) with ELF3; 1.1 fold enrichment (6-mer frequency, TF over GST control) in the assay with ETV1; 1.14 fold enrichment (6-mer frequency, TF over GST control) with ERF. Moreover, the binding signal in the assay with ETV3L was 1.05 fold enrichment (6-mer frequency, TF over GST control); with ETS2, 1.09 fold enrichment (6-mer frequency, TF over GST control); with SPDEF it was 1.15 fold enrichment (6-mer frequency, TF over GST control); with ETV7, 1.04 fold enrichment (6-mer frequency, TF over GST control); with ETV3 it was 1.07 fold enrichment (6-mer frequency, TF over GST control); with ETV6, 1.07 fold enrichment (6-mer frequency, TF over GST control).

The values are drawn from PMC7862700, “An all-to-all approach to the identification of sequence-specific readers for epigenetic DNA modifications on cytosine”.
